# Laboratory results reported in the supplement of paper PMC4466140.
# ± gives the standard deviation of the averaged measurements.
# Target: AgAbp1
# Experiment: SPOT peptide array binding signal intensity (averaged, normalized) (arbitrary units (background-subtracted, floor 0; scale differs between SH3 domains)); higher = stronger binding of the SH3 domain to the peptide
# How it was run: (§1)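 The binding signal is the normalized, background-subtracted spot intensity averaged over replicates; its arbitrary units differ between domains. It was obtained by incubating 10 μg/ml GST-fused SH3 domains from four yeast species overnight at 4°C in TBS-based blocking buffer on cellulose membranes with synthetic 15-mer peptides, cysteines replaced by serines, then detecting with anti-GST antibody, HRP anti-mouse secondary and luminol.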
row,Binder,SPOT peptide array binding signal intensity
1,VSKLRSPNTPRRLRK,210 ± 71

# Target: AgBbc1
# Experiment: as above
# How it was run: as §1
row,Binder,SPOT peptide array binding signal intensity
1,VSKLRSPNTPRRLRK,284 ± 140

# Target: AgBem1-D1
# Experiment: as above
# How it was run: as §1
row,Binder,SPOT peptide array binding signal intensity
1,VSKLRSPNTPRRLRK,116 ± 54

# Target: AgBzz1-D1
# Experiment: as above
# How it was run: as §1
row,Binder,SPOT peptide array binding signal intensity
1,VSKLRSPNTPRRLRK,65.5 ± 29

# Target: AgBzz1-D2
# Experiment: as above
# How it was run: as §1
row,Binder,SPOT peptide array binding signal intensity
1,VSKLRSPNTPRRLRK,44.8 ± 5.3

# Target: AgCyk3
# Experiment: as above
# How it was run: as §1
row,Binder,SPOT peptide array binding signal intensity
1,VSKLRSPNTPRRLRK,7 ± 0.71

# Target: AgFus1
# Experiment: as above
# How it was run: as §1
row,Binder,SPOT peptide array binding signal intensity
1,VSKLRSPNTPRRLRK,192 ± 110

# Target: AgHof1
# Experiment: as above
# How it was run: as §1
row,Binder,SPOT peptide array binding signal intensity
1,VSKLRSPNTPRRLRK,68 ± 14

# Target: AgHse1
# Experiment: as above
# How it was run: as §1
row,Binder,SPOT peptide array binding signal intensity
1,VSKLRSPNTPRRLRK,352 ± 230

# Target: AgLsb1
# Experiment: as above
# How it was run: as §1
row,Binder,SPOT peptide array binding signal intensity
1,VSKLRSPNTPRRLRK,3.38 ± 4.1

# Target: AgLsb4
# Experiment: as above
# How it was run: as §1
row,Binder,SPOT peptide array binding signal intensity
1,VSKLRSPNTPRRLRK,48.8 ± 16

# Target: AgMyo5
# Experiment: as above
# How it was run: as §1
row,Binder,SPOT peptide array binding signal intensity
1,VSKLRSPNTPRRLRK,2.75 ± 2.5

# Target: AgNbp2
# Experiment: as above
# How it was run: as §1
row,Binder,SPOT peptide array binding signal intensity
1,VSKLRSPNTPRRLRK,84.2 ± 8.8

# Target: AgRvs167
# Experiment: as above
# How it was run: as §1
row,Binder,SPOT peptide array binding signal intensity
1,VSKLRSPNTPRRLRK,9.83 ± 2.1

# Target: AgSho1
# Experiment: as above
# How it was run: as §1
row,Binder,SPOT peptide array binding signal intensity
1,VSKLRSPNTPRRLRK,13 ± 2.8

# Target: AgSla1-D1-D2
# Experiment: as above
# How it was run: as §1
row,Binder,SPOT peptide array binding signal intensity
1,VSKLRSPNTPRRLRK,334 ± 170

# Target: AgSla1-D3
# Experiment: as above
# How it was run: as §1
row,Binder,SPOT peptide array binding signal intensity
1,VSKLRSPNTPRRLRK,8.88 ± 5.8

# Target: CaAbp1-D1
# Experiment: as above
# How it was run: as §1
row,Binder,SPOT peptide array binding signal intensity
1,VSKLRSPNTPRRLRK,897 ± 89

# Target: CaAbp1-D2
# Experiment: as above
# How it was run: as §1
row,Binder,SPOT peptide array binding signal intensity
1,VSKLRSPNTPRRLRK,576 ± 100

# Target: CaBbc1
# Experiment: as above
# How it was run: as §1
row,Binder,SPOT peptide array binding signal intensity
1,VSKLRSPNTPRRLRK,863 ± 130

# Target: CaBem1-D1
# Experiment: as above
# How it was run: as §1
row,Binder,SPOT peptide array binding signal intensity
1,VSKLRSPNTPRRLRK,64 ± 8.5

# Target: CaBzz1-D1
# Experiment: as above
# How it was run: as §1
row,Binder,SPOT peptide array binding signal intensity
1,VSKLRSPNTPRRLRK,156 ± 7.4

# Target: CaBzz1-D2
# Experiment: as above
# How it was run: as §1
row,Binder,SPOT peptide array binding signal intensity
1,VSKLRSPNTPRRLRK,146 ± 120

# Target: CaCyk3
# Experiment: as above
# How it was run: as §1
row,Binder,SPOT peptide array binding signal intensity
1,VSKLRSPNTPRRLRK,47.2 ± 1.1

# Target: CaFus1
# Experiment: as above
# How it was run: as §1
row,Binder,SPOT peptide array binding signal intensity
1,VSKLRSPNTPRRLRK,230 ± 22

# Target: CaHof1
# Experiment: as above
# How it was run: as §1
row,Binder,SPOT peptide array binding signal intensity
1,VSKLRSPNTPRRLRK,0.5 ± 0.71

# Target: CaHse1
# Experiment: as above
# How it was run: as §1
row,Binder,SPOT peptide array binding signal intensity
1,VSKLRSPNTPRRLRK,4.62 ± 3.4

# Target: CaLsb1
# Experiment: as above
# How it was run: as §1
row,Binder,SPOT peptide array binding signal intensity
1,VSKLRSPNTPRRLRK,0.75 ± 0.35

# Target: CaLsb4
# Experiment: as above
# How it was run: as §1
row,Binder,SPOT peptide array binding signal intensity
1,VSKLRSPNTPRRLRK,778 ± 490

# Target: CaMyo5
# Experiment: as above
# How it was run: as §1
row,Binder,SPOT peptide array binding signal intensity
1,VSKLRSPNTPRRLRK,3.38 ± 0.18

# Target: CaNbp2
# Experiment: as above
# How it was run: as §1
row,Binder,SPOT peptide array binding signal intensity
1,VSKLRSPNTPRRLRK,166 ± 86

# Target: CaRvs167
# Experiment: as above
# How it was run: as §1
row,Binder,SPOT peptide array binding signal intensity
1,VSKLRSPNTPRRLRK,23.8 ± 10

# Target: CaRvs167-3
# Experiment: as above
# How it was run: as §1
row,Binder,SPOT peptide array binding signal intensity
1,VSKLRSPNTPRRLRK,28.2 ± 2.5

# Target: CaSho1
# Experiment: as above
# How it was run: as §1
row,Binder,SPOT peptide array binding signal intensity
1,VSKLRSPNTPRRLRK,131 ± 3.9

# Target: CaSla1-D1-D2
# Experiment: as above
# How it was run: as §1
row,Binder,SPOT peptide array binding signal intensity
1,VSKLRSPNTPRRLRK,270 ± 140

# Target: CaSla1-D3
# Experiment: as above
# How it was run: as §1
row,Binder,SPOT peptide array binding signal intensity
1,VSKLRSPNTPRRLRK,3.88 ± 0.53

# Target: ScAbp1
# Experiment: as above
# How it was run: as §1
row,Binder,SPOT peptide array binding signal intensity
1,VSKLRSPNTPRRLRK,41 ± 23

# Target: ScBbc1
# Experiment: as above
# How it was run: as §1
row,Binder,SPOT peptide array binding signal intensity
1,VSKLRSPNTPRRLRK,266 ± 81

# Target: ScBem1-D1
# Experiment: as above
# How it was run: as §1
row,Binder,SPOT peptide array binding signal intensity
1,VSKLRSPNTPRRLRK,25.2 ± 17

# Target: ScBzz1-D1
# Experiment: as above
# How it was run: as §1
row,Binder,SPOT peptide array binding signal intensity
1,VSKLRSPNTPRRLRK,23 ± 9.9

# Target: ScBzz1-D2
# Experiment: as above
# How it was run: as §1
row,Binder,SPOT peptide array binding signal intensity
1,VSKLRSPNTPRRLRK,9.25 ± 3.9

# Target: ScCyk3
# Experiment: as above
# How it was run: as §1
row,Binder,SPOT peptide array binding signal intensity
1,VSKLRSPNTPRRLRK,110 ± 25

# Target: ScFus1
# Experiment: as above
# How it was run: as §1
row,Binder,SPOT peptide array binding signal intensity
1,VSKLRSPNTPRRLRK,143 ± 42

# Target: ScHof1
# Experiment: as above
# How it was run: as §1
row,Binder,SPOT peptide array binding signal intensity
1,VSKLRSPNTPRRLRK,≤ 0

# Target: ScHse1
# Experiment: as above
# How it was run: as §1
row,Binder,SPOT peptide array binding signal intensity
1,VSKLRSPNTPRRLRK,701 ± 130

# Target: ScLsb1
# Experiment: as above
# How it was run: as §1
row,Binder,SPOT peptide array binding signal intensity
1,VSKLRSPNTPRRLRK,33.2 ± 7.8

# Target: ScLsb2
# Experiment: as above
# How it was run: as §1
row,Binder,SPOT peptide array binding signal intensity
1,VSKLRSPNTPRRLRK,11.8 ± 1.1

# Target: ScLsb3
# Experiment: as above
# How it was run: as §1
row,Binder,SPOT peptide array binding signal intensity
1,VSKLRSPNTPRRLRK,2420 ± 260

# Target: ScLsb4
# Experiment: as above
# How it was run: as §1
row,Binder,SPOT peptide array binding signal intensity
1,VSKLRSPNTPRRLRK,70.5 ± 9.2

# Target: ScMyo3
# Experiment: as above
# How it was run: as §1
row,Binder,SPOT peptide array binding signal intensity
1,VSKLRSPNTPRRLRK,2.62 ± 2.3

# Target: ScMyo5
# Experiment: as above
# How it was run: as §1
row,Binder,SPOT peptide array binding signal intensity
1,VSKLRSPNTPRRLRK,2.88 ± 1.9

# Target: ScNbp2
# Experiment: as above
# How it was run: as §1
row,Binder,SPOT peptide array binding signal intensity
1,VSKLRSPNTPRRLRK,275 ± 49

# Target: ScPex13
# Experiment: as above
# How it was run: as §1
row,Binder,SPOT peptide array binding signal intensity
1,VSKLRSPNTPRRLRK,8.5 ± 12

# Target: ScRvs167
# Experiment: as above
# How it was run: as §1
row,Binder,SPOT peptide array binding signal intensity
1,VSKLRSPNTPRRLRK,230.2 ± 2.2

# Target: ScSho1
# Experiment: as above
# How it was run: as §1
row,Binder,SPOT peptide array binding signal intensity
1,VSKLRSPNTPRRLRK,258 ± 32

# Target: ScSla1-D1-D2
# Experiment: as above
# How it was run: as §1
row,Binder,SPOT peptide array binding signal intensity
1,VSKLRSPNTPRRLRK,953 ± 160

# Target: ScSla1-D3
# Experiment: as above
# How it was run: as §1
row,Binder,SPOT peptide array binding signal intensity
1,VSKLRSPNTPRRLRK,36.2 ± 41

# Target: SpAbp1-D1
# Experiment: as above
# How it was run: as §1
row,Binder,SPOT peptide array binding signal intensity
1,VSKLRSPNTPRRLRK,384 ± 320

# Target: SpBbc1
# Experiment: as above
# How it was run: as §1
row,Binder,SPOT peptide array binding signal intensity
1,VSKLRSPNTPRRLRK,5.75 ± 1.1

# Target: SpBzz1-D1
# Experiment: as above
# How it was run: as §1
row,Binder,SPOT peptide array binding signal intensity
1,VSKLRSPNTPRRLRK,236 ± 150
